{
  "source": "PubChem BioAssay (NCATS)",
  "note": "Records with an inconclusive call do not appear. A number with no mark means an inactive call. Active and inactive are the calls of the source. Calls follow the shape of the full dose curve; tested in HEK293 reporter line. % is scaled to controls: 0 for no effect and ±100 for the full control effect.",
  "data": [
    {"assay": "qHTS for Inhibitors of the Functional Ribonucleoprotein Complex (vRNP) of Lassa (LASV) Arenavirus: LASV Primary Screen - GLuc reporter signal (AID 1347082); also: nearly all actives have a fitted effect of over 60% in size", "settings": "LASV minigenome vRNP, Gaussia luciferase reporter; series mostly up to 57.5 µM; activity change, negative = inhibition: at the top concentration", "values": [
      {"smiles": "O=C/C=C/c1ccccc1", "activity change, negative = inhibition": "5.7%"},
      {"smiles": "C[C@@H]1[C@@H]2Cc3ccc(O)cc3[C@@]1(C)CCN2CC1CC1", "activity change, negative = inhibition": "5.57%"},
      {"smiles": "CC1OC1P(=O)(O)O", "note": "(stereo unspecified)", "activity change, negative = inhibition": "1.31%"},
      {"smiles": "COc1cc(CC(C)N)c(OC)cc1I", "note": "(stereo unspecified)", "activity change, negative = inhibition": "-7.63%"},
      {"smiles": "CCCCCCC(C)(C)c1ccc([C@@H]2C[C@H](O)CC[C@H]2CCCO)c(O)c1", "activity change, negative = inhibition": "-37.9%"},
      {"smiles": "C=CCN1CCc2cccc3c2[C@H]1Cc1ccc(O)c(O)c1-3", "activity change, negative = inhibition": "-0.418%"},
      {"smiles": "NC(N)=NOCC[C@H](N)C(=O)O", "activity change, negative = inhibition": "-0.961%"},
      {"smiles": "N[C@@H](CCl)C(=O)O", "activity change, negative = inhibition": "-3.09%"},
      {"smiles": "C[C@@H]1O[C@H](C[N+](C)(C)C)CS1", "activity change, negative = inhibition": "12.9%"},
      {"smiles": "CCN(CC)c1ncnc2c1ncn2[C@@H]1O[C@H](COP(=O)(O)OP(=O)(O)C(Br)(Br)P(=O)(O)O)[C@@H](O)[C@H]1O", "activity change, negative = inhibition": "-0.0578%"},
      {"smiles": "C[C@]12C=CC(=O)C=C1CC[C@@H]1[C@@H]2CC[C@]2(C)OC(=O)CC[C@@H]12", "activity change, negative = inhibition": "5.18%"},
      {"smiles": "C[N+]1(C)CCC(OC(=O)C(c2ccccc2)c2ccccc2)CC1", "activity change, negative = inhibition": "0.065%"},
      {"smiles": "C=CCN1CC[C@]23c4c5ccc(O)c4O[C@@H]2/C(=N/N=C2\\CC[C@@]4(O)C6Cc7ccc(O)c8c7[C@@]4(CCN6CC=C)[C@@H]2O8)CC[C@@]3(O)C1C5", "activity change, negative = inhibition": "-11.1%"},
      {"smiles": "CC(C)CC(NP(=O)(O)O[C@@H]1O[C@@H](C)[C@H](O)[C@@H](O)[C@H]1O)C(=O)NC(Cc1c[nH]c2ccccc12)C(=O)O", "note": "(stereo partly specified)", "Potency": "inactive"},
      {"smiles": "CN1[C@H]2CC[C@@H]1[C@@H](C(=O)O)[C@@H](OC(=O)c1ccccc1)C2", "activity change, negative = inhibition": "-3.43% [at 115 µM]"},
      {"smiles": "COc1ccc2c(c1)[C@@]13CCCC[C@H]1[C@@H](C2)NCC3", "activity change, negative = inhibition": "-4.7%"},
      {"smiles": "CCCn1c(C)c(C(=O)c2ccc3ccccc3c2)c2ccccc21", "activity change, negative = inhibition": "1.28%"},
      {"smiles": "CC(C)[C@@]1(NC(=O)[C@@H]2C[C@@H]3c4cccc5[nH]cc(c45)C[C@H]3N(C)C2)O[C@@]2(O)[C@@H]3CCCN3C(=O)[C@H](Cc3ccccc3)N2C1=O", "activity change, negative = inhibition": "-18%"},
      {"smiles": "C[Se]C[C@H](N)C(=O)O", "activity change, negative = inhibition": "2.9%"},
      {"smiles": "C=CCN(C1=NCCN1)c1c(Cl)cccc1Cl", "activity change, negative = inhibition": "2.11%"},
      {"smiles": "C[N+]1(C)[C@@H]2CC(OC(=O)[C@H](CO)c3ccccc3)C[C@H]1[C@H]1O[C@@H]12", "note": "(stereo partly specified)", "activity change, negative = inhibition": "-6.78%"},
      {"smiles": "N[C@@H](Cn1ccc(=O)[nH]c1=O)C(=O)O", "activity change, negative = inhibition": "4.33%"},
      {"smiles": "COc1ccc2c(c1O)-c1cccc3c1[C@@H](C2)N(C)CC3", "activity change, negative = inhibition": "7.23%"},
      {"smiles": "C=CCN1CC[C@]23c4c5ccc(O)c4O[C@H]2/C(=N/NC(=O)c2ccccc2)CC[C@@]3(O)[C@H]1C5", "activity change, negative = inhibition": "-6.15%"},
      {"smiles": "CC1=C2C[C@H]3[C@@H](CC=C4C[C@@H](O)CC[C@@]43C)[C@@H]2CC[C@]12O[C@@H]1C[C@H](C)CN[C@H]1[C@H]2C", "activity change, negative = inhibition": "0.565%"},
      {"smiles": "O[C@H]1[C@H]2[C@H](O)CCCN2C[C@H]1O", "activity change, negative = inhibition": "-0.153%"},
      {"smiles": "CCN(CCCl)Cc1ccccc1Br", "activity change, negative = inhibition": "-0.143%"},
      {"smiles": "N#C/C(=C/c1ccc(O)c(O)c1)C(N)=S", "activity change, negative = inhibition": "-23.2%"},
      {"smiles": "CN(C)[C@@H]1C(=O)C(C(N)=O)=C(O)[C@@]2(O)C(=O)C3=C(O)c4c(O)ccc(Cl)c4[C@@](C)(O)[C@H]3C[C@@H]12", "activity change, negative = inhibition": "-10.7%"},
      {"smiles": "C[CH2][Hg][S]c1ccccc1C(=O)O", "activity change, negative = inhibition": "1.62%"},
      {"smiles": "O=c1c2ccccc2[se]n1-c1ccccc1", "activity change, negative = inhibition": "1.06%"},
      {"smiles": "O=C(O)c1cc[c]([Hg][Cl])cc1", "activity change, negative = inhibition": "-5.14%"},
      {"smiles": "COc1ccc2c(c1)c(CCN1CCOCC1)c(C)n2C(=O)c1cccc(Cl)c1Cl", "activity change, negative = inhibition": "-34.9%"},
      {"smiles": "CCCN(CCC)CCc1c[nH]c2ccc(C(N)=O)cc12", "activity change, negative = inhibition": "0.289%"},
      {"smiles": "O=P(O)(O)C(Cl)(Cl)P(=O)(O)O", "activity change, negative = inhibition": "2.52%"},
      {"smiles": "CN[C@H]1C[C@@H](N)[C@H](O)[C@@H](O[C@@H]2O[C@H](CO)[C@H](O)[C@@H]3OC4(O[C@H]23)O[C@H](C(N)CO)[C@H](O)[C@H](O)[C@H]4O)[C@@H]1O", "note": "(stereo partly specified)", "activity change, negative = inhibition": "-6.59%"}
    ]}
  ]
}
